Data taken from PubChem BioAssay AID624255 (Broad Institute, 2012).
Hit rate of the full screen: of about 77,000 compounds, about 4,600 (6%) were called active. Inconclusive results (about 1%) are left out. The sample holds actives, similar compounds and a random draw of the others, so the mix is not that of the screen. A number with no mark means an inactive call.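 The calls were made as follows: active = mean inhibition above about 93%, with at least 55% of replicates each passing it (limit read from the data, passing the limit was not always enough); inconclusive = only one of those two conditions holds; inactive = neither condition holds.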

experiment: growth inhibition of T. cruzi in host fibroblasts – cell-based, beta-gal Tulahuen parasites, NIH3T3 host, luminescence, primary screen (AID 624255); conditions: T. cruzi beta-gal in NIH3T3, GalScreen luminescence, 90 h; at 8.34 µM; active compounds read high

Row | SMILES | inhibition
1 | C[C@@H]1CN([C@@H](C)CO)C(=O)c2cc(C#CC(C)(C)O)cnc2O[C@@H]1CN(C)C(=O)C1CCOCC1 | -1.59%
2 | COc1ccc(-c2ccc3c(c2)[C@H]2[C@H](CCN2C(=O)c2ccc4c(c2)OCO4)[C@@H](CO)N3)cc1 | 13.9%
3 | C/C=C/c1ccc2c(c1)O[C@H](CN(C)C(=O)Nc1ccccc1)[C@H](C)CN([C@@H](C)CO)S2(=O)=O | 45.2%
4 | C[C@@H]1CCCCO[C@@H](CN(C)Cc2ccc3c(c2)OCO3)[C@@H](C)CN([C@@H](C)CO)C(=O)c2cc(NC(=O)Nc3ccccc3)ccc2O1 | 99.9% (active)
5 | COc1ccc(CN(C)C[C@@H]2Oc3ccc(NC(=O)Nc4cccc5ccccc45)cc3C(=O)N([C@H](C)CO)C[C@H]2C)cc1 | 74.4%
6 | CCCC(=O)Nc1ccc2c(c1)OC[C@H](C)N(CCC)C[C@@H](C)[C@@H](OC)CN(C)C2=O | -74.1%
7 | O=C(c1cccnc1)N1C[C@H]2[C@@H](c3ccccc31)[C@H](CO)N2C(=O)C1CC1 | 32.1%
8 | CC(C)NC(=O)Nc1ccc2c(c1)C(=O)N([C@H](C)CO)C[C@H](C)[C@H](CN(C)C(=O)Nc1ccc(C(F)(F)F)cc1)OCCCC[C@@H](C)O2 | 104% (active)
9 | CNC(=O)C[C@@H]1CC[C@@H]2[C@H](COc3ccc(NC(=O)c4cccs4)cc3C(=O)N2C)O1 | 9.57%
10 | COc1ccccc1-c1cn(CC[C@H]2CC[C@H](NC(=O)C3CCOCC3)[C@@H](CO)O2)nn1 | 7.67%
11 | C[C@@H]1CCCCO[C@H](CN(C)Cc2ccccc2)[C@@H](C)CN([C@H](C)CO)C(=O)c2cc(NS(=O)(=O)c3ccc(Cl)cc3)ccc2O1 | -26.9%
12 | O=C(C[C@H]1CC[C@H]2[C@@H](COC[C@H](O)CN2Cc2ccncc2)O1)NCC1CC1 | 8.17%
13 | C[C@H]1CN([C@@H](C)CO)C(=O)c2cc(NC(=O)C3CC3)ccc2O[C@@H]1CN(C)Cc1ccc(Oc2ccccc2)cc1 | 66.9%
14 | CC(=O)N(C)C[C@H]1Oc2cc(C#CCN(C)C)ccc2S(=O)(=O)N([C@H](C)CO)C[C@H]1C | 56.9%
15 | C[C@@H]1CCCCO[C@@H](CN(C)Cc2ccc(C(F)(F)F)cc2)[C@@H](C)CN([C@H](C)CO)C(=O)c2cc(NC(=O)Nc3ccccc3)ccc2O1 | 110% (active)
16 | O=C(NCC1CC1)[C@@H]1[C@@H](CO)[C@@H]2Cn3c(ccc(-c4ccncc4)c3=O)[C@H]1N2Cc1nccs1 | 32.5%
17 | CN1[C@@H]2c3ccc(C4=CCCCC4)c(=O)n3C[C@H]1[C@H](CO)[C@H]2C(=O)NCc1ccc(F)cc1 | 66.5%
18 | CC(C)NC(=O)N(C)C[C@H]1OCCCC[C@@H](C)Oc2ccc(NC(=O)Nc3cccc4ccccc34)cc2C(=O)N([C@H](C)CO)C[C@@H]1C | 33.3%
19 | C[C@H]1CN([C@@H](C)CO)C(=O)c2cc(C#Cc3ccc(F)cc3)cnc2O[C@@H]1CN(C)C(=O)Nc1ccc(F)cc1 | 25%

Row | SMILES | inhibition
20 | COc1ccc(CN(C)C[C@@H]2OCCCC[C@H](C)Oc3ccc(NS(=O)(=O)c4cccs4)cc3C(=O)N([C@H](C)CO)C[C@@H]2C)cc1 | 44.9%
21 | C[C@@H]1CN([C@@H](C)CO)C(=O)c2cc(NC(=O)Nc3cccc4ccccc34)ccc2O[C@@H](C)CCCCO[C@H]1CN(C)Cc1ccccc1 | 112% (active)
22 | COc1ccc(CN(C)C[C@H]2OCCCC[C@@H](C)Oc3ccc(NC(=O)Nc4cccc5ccccc45)cc3C(=O)N([C@H](C)CO)C[C@@H]2C)cc1 | 67.6%
23 | COc1ccc(S(=O)(=O)N2CCCCN3[C@H](CO)[C@H](c4ccc(C5=CCCCC5)cc4)[C@@H]3C2)cc1 | 88.5%
24 | COc1ccc(S(=O)(=O)N(C)C[C@@H]2OCCCC[C@@H](C)Oc3ccc(NS(=O)(=O)c4ccccc4)cc3C(=O)N([C@@H](C)CO)C[C@H]2C)cc1 | 71.3%
25 | CC(=O)N(C)C[C@@H]1Oc2cc(-c3cccc(F)c3)ccc2S(=O)(=O)N([C@H](C)CO)C[C@H]1C | 31.3%
26 | CN1C(=O)c2cc(NC(=O)c3cnccn3)ccc2OC[C@@H]2O[C@H](CC(=O)O)CC[C@@H]21 | 8.56%
27 | CCC(=O)N(C)C[C@H]1Oc2ncc(-c3ccc(C#N)cc3)cc2C(=O)N([C@@H](C)CO)C[C@H]1C | 51.9%
28 | COc1ccccc1-c1ccc2n(c1=O)C[C@H]1[C@H](CO)[C@@H](C(=O)N[C@@H](C)c3ccccc3)[C@@H]2N1C | 18.4%
29 | CNC(=O)C[C@H]1CC[C@@H]2[C@@H](COc3ccc(NC(=O)c4ccc(F)c(F)c4)cc3C(=O)N2C)O1 | -6.57%
30 | O=C(Nc1ccc(Cl)cc1)N[C@@H]1CC[C@@H](CCNC(=O)c2ccccc2F)O[C@H]1CO | 169% (active)
31 | O=C(C[C@@H]1C[C@H]2c3cc(NC(=O)Nc4ccccc4)ccc3O[C@H]2[C@@H](CO)O1)NCc1cccnc1 | -4.79%
32 | CCC(=O)Nc1ccc2c(c1)C(=O)N(C)[C@@H]1CC[C@@H](CC(=O)NCc3ccccc3Cl)O[C@H]1CO2 | 5.11%
33 | COc1ccccc1S(=O)(=O)N[C@@H]1CC[C@H](CC(=O)N2CCOCC2)O[C@@H]1CO | 16.9%
34 | COc1ccc(NC(=O)N[C@H]2CC[C@@H](CCNC(=O)c3cc(Cl)cc(Cl)c3)O[C@H]2CO)cc1 | -22.3%
35 | O=C(C[C@H]1CC[C@H]2[C@@H](COC[C@H](O)CN2C(=O)c2ccccn2)O1)N1CCN(c2ccccc2)CC1 | -3.75%
36 | C[C@@H]1CN([C@@H](C)CO)S(=O)(=O)c2ccc(C#Cc3ccc(F)cc3)cc2O[C@H]1CN(C)C(=O)NC1CCCC1 | 114% (active)
37 | CCC(=O)Nc1ccc2c(c1)C(=O)N(C)[C@@H]1CC[C@H](CC(=O)NCCc3ccncc3)O[C@@H]1CO2 | 64.6%
38 | C[C@@H]1CN([C@@H](C)CO)C(=O)c2cc(NC(=O)Nc3ccc4c(c3)OCO4)ccc2O[C@@H]1CN(C)Cc1ccc(Oc2ccccc2)cc1 | 100% (active)

Row | SMILES | inhibition
39 | O=C(Nc1ccccc1)[C@@H]1[C@@H](CO)[C@@H]2Cn3c(cccc3=O)[C@@H]2N1C(=O)C1CC1 | 90.7%
40 | C[C@@H]1CN([C@@H](C)CO)S(=O)(=O)c2ccc(C#Cc3ccc(F)cc3)cc2O[C@H]1CN(C)S(C)(=O)=O | 113% (active)
41 | C[C@H]1CN([C@@H](C)CO)C(=O)c2cc(C#Cc3ccccc3F)cnc2O[C@H]1CN(C)C | 87.2%
42 | CC(C)NC(=O)Nc1ccc2c(c1)C(=O)N([C@@H](C)CO)C[C@@H](C)[C@@H](CN(C)S(=O)(=O)c1ccc(F)cc1)OCCCC[C@H](C)O2 | -55.2%
43 | C[C@H]1CN([C@@H](C)CO)S(=O)(=O)c2ccc(C3=CCCC3)cc2O[C@H]1CN(C)Cc1cccc(C(=O)O)c1 | 18.6%
44 | O=C(CN1CCOCC1)NCC[C@H]1CC[C@@H](NC(=O)Nc2ccc(Cl)cc2)[C@@H](CO)O1 | 46.9%
45 | O=C([C@H]1[C@H](CO)[C@H]2Cn3c(ccc(C4=CCCC4)c3=O)[C@@H]1N2C(=O)c1ccncc1)N1CCCCC1 | 34.7%
46 | CN(C)C(=O)[C@@H]1[C@@H](CO)[C@@H]2Cn3c(ccc(-c4ccccc4F)c3=O)[C@@H]2N1C(=O)C1CC1 | 30.9%
47 | C[C@H]1CN([C@@H](C)CO)C(=O)CCCn2nncc2CO[C@H]1CN(C)Cc1ccccc1 | -4.75%
48 | O=C(C1CCC1)N1C[C@H]2[C@@H](c3ccccc31)[C@@H](CO)N2C(=O)c1ccccc1F | 5.17%
49 | Cc1noc(C)c1NC(=O)Nc1ccc2c(c1)C(=O)N([C@@H](C)CO)C[C@@H](C)[C@H](CN(C)C(=O)Nc1ccc(C(F)(F)F)cc1)OCCCC[C@@H](C)O2 | 27.1%
50 | COc1ccc(C#Cc2ccc([C@@H]3[C@@H](CO)N4CCCCN(C(=O)c5ccncc5)C[C@@H]34)cc2)cc1 | 98.5% (active)
51 | COc1ccc(NC(=O)N(C)C[C@@H]2OCCCC[C@@H](C)Oc3ccc(NC(=O)C4CCCCC4)cc3C(=O)N([C@@H](C)CO)C[C@@H]2C)cc1 | 36.5%
52 | CN(C)CC#Cc1ccc([C@H]2[C@H](CO)N3CCCCN(CC4CC4)C[C@@H]23)cc1 | -75.2%
53 | O=C(Cc1ccccn1)NCC[C@H]1CC[C@@H](NS(=O)(=O)c2ccc(F)cc2)[C@H](CO)O1 | 13.9%
54 | Cc1ccc(S(=O)(=O)Nc2ccc3c(c2)C(=O)N(C)[C@@H]2CC[C@@H](CC(=O)O)O[C@H]2CO3)cc1 | 33.9%
55 | O=C(Nc1ccc(F)cc1)N[C@@H]1CC[C@H](CC(=O)N2CCCCC2)O[C@H]1CO | -3.48%
56 | C[C@H](O)C#Cc1ccc([C@@H]2[C@H](CO)N3CCCCN(CC4CC4)C[C@@H]23)cc1 | 8.49%
57 | CN1c2ccc(-c3ccc(F)cc3)cc2[C@@H]2[C@@H](CCN2S(=O)(=O)c2ccc(F)cc2)[C@@H]1CO | 90.2%
